This passage reports inhibition results from ChEMBL document CHEMBL1961873, “Compounds: GSK PKIS; Assays: Nanosyn kinase panel” (2012).

Each structure is given as a SMILES string. Where “and” joins values, the source holds several entries; their conditions need not be identical. Equal values may be shown once.
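Further: reported figure is a mean percent inhibition of FGFR2.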

Fibroblast growth factor receptor 2 (Homo sapiens), sequence (P21802 22-821 limits assumed): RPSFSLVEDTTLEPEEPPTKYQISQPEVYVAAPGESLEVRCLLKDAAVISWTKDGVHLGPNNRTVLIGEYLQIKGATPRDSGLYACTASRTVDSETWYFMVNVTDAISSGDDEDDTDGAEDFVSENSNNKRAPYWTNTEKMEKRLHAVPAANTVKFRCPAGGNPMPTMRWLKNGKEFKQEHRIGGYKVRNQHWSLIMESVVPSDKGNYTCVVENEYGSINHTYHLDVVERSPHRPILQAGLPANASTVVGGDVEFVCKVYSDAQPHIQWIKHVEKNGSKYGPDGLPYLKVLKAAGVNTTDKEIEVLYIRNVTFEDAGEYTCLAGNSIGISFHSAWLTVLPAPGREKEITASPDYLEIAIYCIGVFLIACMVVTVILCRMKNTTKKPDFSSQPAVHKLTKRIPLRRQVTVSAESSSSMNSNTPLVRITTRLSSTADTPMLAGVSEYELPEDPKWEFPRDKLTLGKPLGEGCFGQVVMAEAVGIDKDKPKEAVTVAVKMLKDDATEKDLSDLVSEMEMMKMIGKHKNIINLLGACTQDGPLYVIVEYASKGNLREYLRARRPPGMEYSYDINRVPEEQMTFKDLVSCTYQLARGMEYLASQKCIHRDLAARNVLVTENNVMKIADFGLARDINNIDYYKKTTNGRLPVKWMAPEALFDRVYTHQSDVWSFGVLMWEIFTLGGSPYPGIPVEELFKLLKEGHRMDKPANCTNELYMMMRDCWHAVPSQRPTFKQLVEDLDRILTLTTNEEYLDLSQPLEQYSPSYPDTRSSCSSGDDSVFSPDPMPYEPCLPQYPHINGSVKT

The assay addresses Fibroblast growth factor receptor 2 (Homo sapiens) (UniProt P21802). The conditions noted are these: at 1 µM.
Turning to `NS(=O)(=O)c1ccc(N/N=C2\C(=O)Nc3ccc(C(=O)NCc4ccncc4)cc32)cc1`, the inhibition (commonly the relative decrease from the control value, in per cent) worked out at 11.9%. Take `Nc1nccc(-c2c(-c3ccc(F)cc3)ncn2C2CCNCC2)n1`: the inhibition is -3.58% and 1.03%. With `CCOc1ccc2c(-c3ccnc(Nc4cc(OC)cc(C(F)(F)F)c4)n3)cnn2n1`, the inhibition was found to be 3.9%.

With `CS(=O)(=O)CCNCc1ccc(-c2ccc3ncnc(Nc4ccc(OCc5cccc(C(F)(F)F)c5)cc4)c3c2)o1`, the inhibition came out at 14.2%.

On to `Fc1ccc(Nc2nccc(-c3c(-c4ccc(C(F)(F)F)cc4)nn4ncccc34)n2)cc1F`, for which the inhibition amounted to 6.72%. Consider `COc1cccc(-n2ncc3c(N/N=C/c4ccc(C(=O)NCCN(C)C)cc4)ncnc32)c1`, for which the inhibition stood at 10.7%. Next, `CCn1c(-c2nonc2N)nc2cncc(C(=O)NCCNC)c21`: 5.33%; `COc1cc(Nc2ncc(-c3ccccc3)o2)cc(OC)c1`: 11.7%. Take `O=C1Nc2ccccc2/C1=C1\CCc2cc(O)ccc21`: the inhibition was determined as 31.3%.

Turning to `CS(=O)(=O)CCNCc1ccc(-c2ccc3ncnc(Nc4ccc(OCc5ccccc5)cc4)c3c2)o1`, the inhibition came out at 4.3%.

For the molecule `FC(F)(F)CNc1nccc(-c2cnn3ncccc23)n1`, the inhibition turned out to be 3.09%. For the molecule `Cc1c2ccc(N(C)c3ccnc(Nc4cccc(S(N)(=O)=O)c4)n3)cc2nn1C`, the inhibition is 69.9%. Take `CN1CCC(n2cnc(-c3ccc(F)cc3)c2-c2ccnc(NCCO)n2)CC1`: the inhibition was 6.49%. Consider `NS(=O)(=O)c1cccc(N/C=C2\C(=O)Nc3ccccc32)c1`, for which the inhibition is 26.9%. Consider `CNC(=O)c1ncccc1Nc1nc(Nc2cc3c(cc2OC)CCCN3C(=O)CN(C)C)nc2[nH]ccc12`, for which the inhibition stood at 6.99%.

`COc1c(C(N)=O)cc(-c2ccc(Cl)cc2)cc1-c1ccc(S(N)(=O)=O)cc1`: the inhibition was found to be 5.85%.
